PubChem BioAssay AID504408 (Broad Institute, 2011)
Among all 300,000 compounds or so, about 5,200 (1.7%) were called active. For the sample, actives were picked, then their nearest neighbours and some compounds at random. Unmarked numbers belong to inactive results.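 The calls were made as follows: active = mean replicate activation of at least 50% with a set share of replicates each reaching 50%; inconclusive = only one of those two conditions met; inactive = mean below 50% and too few replicates reaching it.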

Assay: HSF-1 response element luciferase induction – NIH3T3-HGL cells, MG132 stress, luminescence, single point, primary screen (AID 504408);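 also: 0% = median of the neutral control wells and 100% = twice that signal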
Conditions: NIH3T3-HGL HSF-1 luciferase reporter, MG132, 8 h; at 9 µM; stronger effect = higher value; 100% = twice DMSO control signal

Compound | activation
Cc1ccc(C2(C)NC(=O)N(CC(=O)Nc3ccccc3C(=O)N3CCCCC3)C2=O)cc1 (centres undefined) | 20.7%
Cc1ccnc(NC(=O)c2ccoc2C)c1 | 17.6%
Cc1ccn2c(=O)nc(SCC(=O)NCc3ccc(F)cc3)nc2c1 | 16.8%
Cc1nc(-c2ccccc2)sc1C(=O)/C=C/N(C)C | -1.43%
COc1ccc(C(=O)OCC(=O)Nc2ccc3[nH]c(=O)[nH]c3c2)c(OC)c1OC | 29.4%
Cc1ccc(-c2csc(-c3c[nH]c4ccccc34)n2)cc1 | 62% (active)
O=C(NCCCN1CCCC1=O)c1cccc(S(=O)(=O)NCc2ccccc2)c1 | 18.7%
CC1(c2ccccc2)NC(=O)N(CC(=O)Nc2cc(Cl)ccc2N2CCOCC2)C1=O (centres undefined) | -13.3%
COc1ccc(C(=O)NC(=S)N2CCCCC2c2cccnc2)cc1OC (centres undefined) | 60.1% (active)
COc1ccc(CCNc2cc(N3CCN(C(=O)c4ccccc4OC)CC3)ccc2[N+](=O)[O-])cc1OC | 22.3%
Cc1ccc(S(=O)(=O)N(C)C)cc1NC(=O)COC(=O)C1COc2ccccc2O1 (centres undefined) | -5.78%
Cc1ccc(C(=O)C(C)OC(=O)Cc2n[nH]c(=O)c3ccccc23)cc1C (centres undefined) | -0.0365%
O=C1CC(c2cccc(Cl)c2)CC(O)=C1C=Nc1ccccc1 (centres undefined) | 116% (active)
COc1cc2ccccc2cc1C(=O)Nc1ccc(N2CCOCC2)cc1 | 4.47%
Cc1ccc(C(=O)/C=C/Nc2ccc(S(=O)(=O)Nc3onc(C)c3C)cc2)cc1 | 2.18%
Cc1ccc(-c2csc(-c3cc(C)on3)n2)cc1 | 28.5%
Cc1ccc(/C=C/C(=O)Nc2ccc([N+](=O)[O-])c(NC(=O)/C=C/c3ccc(C)o3)c2)o1 | 73% (active)
COc1ccccc1-c1cc(C(=O)NCCCn2ccnc2)no1 | -0.494%
O=C(c1cc2ccccc2s1)N1CCN(c2ccccn2)CC1 | -12%
CCOc1ccc(NC(=S)N2CCCCCC2)cc1 | 65.8% (active)
CC(C)C(=O)Nc1cccc(NC(=O)c2ccc([N+](=O)[O-])cc2Cl)c1 | 32.5%
O=C(Cc1ccccc1)NCc1ccc(F)cc1 | 20.9%
O=C(COC(=O)CNS(=O)(=O)c1ccc(F)c(F)c1F)NC1CCCC1 | -12.4%
Cc1ccc(Cl)c(OCC(=O)N(C)CC(=O)Nc2ccc(N3CCOCC3)cc2)c1 | 1.72%
